Source: PubChem BioAssay (NCI)
Compounds without any hit were thinned out: in the full panel of roughly 83,000, 20% have a hit.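 Cells were grown in 96-well plates and exposed to the test compound at a single concentration for 48 hours; results are reported as percent growth, with values below 10 considered active.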 Values without a mark were called inactive. Active and inactive are the calls of the source.

Assays:
Test in all cases: NCI-60 one-dose screen, 48 h (100 = growth as untreated, 0 = no growth, -100 = all killed)
Settings in all cases: 10 µM unless noted
NCI-H23 lung = test system: NCI-H23 lung
NCI-H322M lung = test system: NCI-H322M lung
HOP-62 NSCLC = test system: HOP-62 NSCLC
NCI-H460 lung = test system: NCI-H460 lung
HOP-92 NSCLC = test system: HOP-92 NSCLC
NCI-H522 lung = test system: NCI-H522 lung
A549/ATCC NSCLC = test system: A549/ATCC NSCLC
786-0 renal = test system: 786-0 renal
COLO 205 colon = test system: COLO 205 colon
DU-145 prostate = test system: DU-145 prostate
MALME-3M melanoma = test system: MALME-3M melanoma
MDA-MB-231 breast = test system: MDA-MB-231 breast
SF-268 CNS = test system: SF-268 CNS
SF-295 CNS = test system: SF-295 CNS
SF-539 CNS = test system: SF-539 CNS
UACC-257 melanoma = test system: UACC-257 melanoma
M14 melanoma = test system: M14 melanoma
HCT-15 colon = test system: HCT-15 colon
K-562 leukemia = test system: K-562 leukemia
RXF 393 renal = test system: RXF 393 renal

Structure (SMILES) | growth (NCI-H23 lung) | growth (NCI-H322M lung) | growth (HOP-62 NSCLC) | growth (NCI-H460 lung) | growth (HOP-92 NSCLC) | growth (NCI-H522 lung) | growth (A549/ATCC NSCLC) | growth (786-0 renal) | growth (COLO 205 colon) | growth (DU-145 prostate) | growth (MALME-3M melanoma) | growth (MDA-MB-231 breast) | growth (SF-268 CNS) | growth (SF-295 CNS) | growth (SF-539 CNS) | growth (UACC-257 melanoma) | growth (M14 melanoma) | growth (HCT-15 colon) | growth (K-562 leukemia) | growth (RXF 393 renal)
Cc1cccc(NC(=O)c2sc3nc4c(cc3c2N)CCCC4)c1C | 30.2% | 42.4% | 26.4% | 6.76% (active) | 49.6% | -6.44% (active) | 26.3% | 34% | -38% (active) | 19.6% | 45.7% | 38.6% | 34.9% | 6.95% (active) | -12.2% (active) | 66.3% | 4.97% (active) | 16.2% | – | –
CCCCCCCCCCCCCCn1cc(C2=C(c3coc4ccc(OC)cc34)C(=O)NC2=O)c2ccccc21 | 96% | 99.7% | 103% | 98.5% | 107% | 90.3% | 96.6% | 97.6% | – | 102% | 107% | 111% | 98.8% | 97.2% | 103% | 96.8% | 98.7% | 88.1% | 121% | 108%
Cn1cc(-c2ccc3ncc(-c4ccc(CC(=O)Nc5cc(C(C)(C)C)no5)cc4)nc3c2)cn1 | 36.6% | 20.6% | 42.5% | 22.8% | 46.3% | 41.6% | 33.7% | 39.2% | – | 34.3% | 25% | 28.7% | 36% | 47.2% | 27.3% | 61.2% | 34.6% | 16.3% | 22.5% | 32.3%
Cc1cccc2c(=O)c3c(sc12)c(N1CCNCC1)nc1ccccc13 | 80.4% | 74.5% | 73.6% | 80% | 53.7% | 82.6% | 78.3% | 78.1% | – | 67.5% | 98.6% | 56.3% | 76.1% | 93.5% | 75.8% | 96.6% | 74% | 25.9% | -23% (active) | 72.2%
Cc1ccc(N=NC2C(=O)N(c3ccc(Cl)cc3)N(c3ccc(Cl)cc3)C2=O)cc1 | 95.6% | 97.4% | 89.2% | 99.8% | 101% | 85.1% | 99% | 108% | – | 107% | 98% | 91.7% | 100% | 93.9% | 100% | 86.8% | 102% | 98.3% | 94.1% | 113%
O=C(NCc1ccco1)C1CN(c2ccc(Cl)cc2)N(c2ccc(Cl)cc2)C1=O (stereo unspecified) | 59.5% | 68.2% | 48.6% | 14.4% | 78.1% | 39.3% | 40.1% | 37.6% | – | 70.1% | 37.2% | 59.1% | 50.9% | 30.1% | 49.4% | 69.1% | 32.1% | 28.4% | 17.9% | 58.2%
COc1ccc(-c2c(-c3ccc(OC)c(O)c3)cnc3ncnn23)cc1 | 99.9% | 106% | 111% | 108% | 95.1% | 96% | 100% | 103% | 126% | 105% | 111% | 102% | 101% | 102% | 98.6% | 105% | 106% | 100% | – | –
O=C(Cn1cc(COc2ncnc3c2cnn3-c2ccccc2)nn1)Nc1ccccn1 | 96.6% | 93.6% | 91.5% | 101% | 75.2% | 87.6% | 94.2% | 104% | – | 101% | 94.5% | 85.2% | 92.9% | 102% | 89.1% | 98.4% | 97.4% | 101% | 96.7% | 112%
O=C(/C=C/c1ccc(Cl)cc1)c1ccc(Nc2nc(NCCO)nc(Nc3ccc(Cl)cc3)n2)cc1 | 87.6% | 86.7% | 80.3% | 54.3% | 63.1% | 77.8% | 51.2% | 26.9% | – | 67.7% | 90.3% | 62.4% | 60.2% | 87.2% | 64.8% | 95.8% | 64.1% | 25.9% | 37.6% | 54.3%
CC1=CCC(OC(=O)C(C)(C)CCC(O)(C(=O)OC2(C(C)C)CCC3(C)OC3C2)C(C)C)(C(C)C)CC1 (stereo unspecified) | -73.2% (active) | -93% (active) | -66.7% (active) | -84.2% (active) | -71.7% (active) | -76.3% (active) | -82.8% (active) | -90.5% (active) | -61.5% (active) | -95.8% (active) | -84.1% (active) | -63.1% (active) | -74.5% (active) | -92.2% (active) | -97.3% (active) | -57.6% (active) | -81% (active) | -59.8% (active) | – | -91.2% (active)
COc1ccc2occ(C3=C(c4c[nH]c5ccccc45)C(=O)NC3=O)c2c1 | 62.2% | 79% | 41.6% | 22.5% | 67.2% | 33% | 40.8% | 74.7% | – | 92.1% | 46.7% | 28% | 52% | 35.6% | 51.8% | 76.3% | 27.3% | 24.1% | 21.6% | 34.5%
COc1cc(/C=C2\CN(C)C/C(=C\c3cc(CN4CCCCC4)c(O)c(OC)c3)C2=O)cc(CN2CCCCC2)c1O | 34.2% | 43.1% | 65% | 0.801% (active) | 51% | 39.8% | 45.7% | 50.1% | – | 1.15% (active) | 84.6% | 7.14% (active) | 41% | 91.7% | 48.6% | 76.9% | 70.3% | 18.6% | 10.2% | 29.7%
COc1ccc(-c2cn[nH]c2-c2cc(OC)c(OC)c(OC)c2)cc1OCc1ccccc1 | 33.2% | 49.1% | 27.7% | 12.2% | 31.4% | -19.7% (active) | 37.7% | 21.5% | 104% | 65.2% | 36.6% | 46.1% | 27% | -1.63% (active) | -19.8% (active) | 47.6% | 10.7% | 23.7% | – | –
COc1ccc(C2C3=C(COC3=O)N(CCO)c3cc4c(cc32)OCCO4)cc1 (stereo unspecified) | 97.2% | 125% | 80.4% | 77.4% | 102% | 58.2% | – | 87.5% | 84.2% | 106% | 103% | 91.2% | 86.5% | 55.8% | 83.1% | 69% | 77.7% | 65.6% | 53.1% | 75.5%
O=c1c2cc(F)ccc2sc2c(Nc3ccncc3)nc3ccccc3c12 | 45.9% | 81.4% | 34.7% | -76.7% (active) | 54.5% | 5.65% (active) | -43.8% (active) | -79.8% (active) | – | 4.28% (active) | 22% | -89.7% (active) | -10.4% (active) | 101% | 70.8% | 113% | -27.2% (active) | -70.5% (active) | -47.1% (active) | -42% (active)
NCCCNc1nc2ccccc2c2c(=O)c3cc(F)ccc3sc12 | 70% | 41.9% | 32.8% | -74.7% (active) | 8.11% (active) | -42.7% (active) | -29.3% (active) | 1.83% (active) | – | -22.8% (active) | 76.7% | -53.1% (active) | 34.3% | 85.9% | 55.2% | 68.1% | -55.5% (active) | -49.3% (active) | -50.4% (active) | 41.9%
